In all, about 310,000 compounds went through this assay and about 17,000 (5.5%) were called active. Inconclusive results (about 11%) are left out. Calls come from the whole dose curve; as a rule, active = well fitted inhibition curve with a large enough effect; inconclusive = small, poorly fitted or top-dose-only effect, or effect the other way; inactive = no such curve, though single readings can be large or run the other way. The list comes from a sample in which actives are over-represented; it also holds similar structures and randomly drawn compounds.
The compounds below were run against Nuclear receptor ROR-gamma (Mus musculus) (UniProt P51450) (assay: qHTS for inhibitors of ROR gamma transcriptional activity). Conditions: Drosophila S2 Gal4-RORgamma UAS-luciferase reporter, 20 h; series mostly up to 53.6 µM; activity change, negative = inhibition: at the top concentration.
Nuclear receptor ROR-gamma (Mus musculus), sequence (P51450 whole entry, looked up, the tested form may be a part): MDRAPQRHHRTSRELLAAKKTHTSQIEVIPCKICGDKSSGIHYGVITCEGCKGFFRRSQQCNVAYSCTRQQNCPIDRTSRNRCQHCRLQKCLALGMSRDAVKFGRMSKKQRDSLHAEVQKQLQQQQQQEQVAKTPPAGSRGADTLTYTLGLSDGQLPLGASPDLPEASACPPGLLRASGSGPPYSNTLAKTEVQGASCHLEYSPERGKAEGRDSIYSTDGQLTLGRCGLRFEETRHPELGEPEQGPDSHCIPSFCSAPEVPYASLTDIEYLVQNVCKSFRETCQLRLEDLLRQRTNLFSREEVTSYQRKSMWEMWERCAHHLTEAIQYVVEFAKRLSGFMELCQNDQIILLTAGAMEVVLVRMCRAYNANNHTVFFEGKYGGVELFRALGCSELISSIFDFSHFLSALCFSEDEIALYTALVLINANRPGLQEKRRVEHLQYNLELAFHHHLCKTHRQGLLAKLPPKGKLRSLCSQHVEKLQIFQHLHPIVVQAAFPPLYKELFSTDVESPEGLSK
Outline: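 Luminescence from a UAS-regulated Photinus luciferase reporter in stably transfected Drosophila Schneider cells is measured; decreased signal marks ROR gamma inhibition. Fusion expression is induced by 700 uM copper sulfate for 20 hr.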
% is set by controls: 0 for no effect and ±100 for the full control effect; potency is the fitted concentration of half-maximal effect.
Note: nearly all actives have a fitted effect of over 60% in size.

Potency, active:
CC(C)c1ccc(NC2CCCN(C(=O)c3ccncc3)C2)cc1 (configuration not stated) 2.51 µM, O=C(N/N=C/c1cc(Cl)cc([N+](=O)[O-])c1O)C(O)(c1ccccc1)c1ccccc1 1 µM, COc1ccc(CC(=O)N/N=C(\C)c2ccccn2)cc1 7.08 µM, Nc1[nH]c(=S)nc2nc(-c3ccccc3)c(-c3ccccc3)nc12 3.98 µM, COc1ccc(C2=Nc3cc(C)ccc3OC2)cc1 10 µM, CSc1cccc(NC(=S)N(Cc2ccccc2)Cc2ccccn2)c1 6.31 µM, S=c1nc2ccccc2c2nc(-c3cccnc3)[nH]n12 0.447 µM, O=C(Nc1ccn(Cc2ccccc2)n1)c1n[nH]c([N+](=O)[O-])c1Cl 7.08 µM, CC(=O)NC(=S)NNC(=O)c1ccc(Br)cc1 12.6 µM, COc1cc(OC)cc(C(=O)Nc2ccc(-c3nc4ccccc4o3)c(O)c2)c1 11.2 µM, CCOc1ccccc1N1CN(Cc2ccccc2)CNC1=S 4.47 µM, Cc1nc2ccccc2nc1N/N=C/c1ccc(O)cc1O 11.2 µM, O=C1CSC(=S)N1c1ccc(O)cc1 12.6 µM, O=C(N/N=C/C=C/c1ccco1)c1cccs1 5.01 µM, S=c1[nH]nc(-c2cccnc2)n1/N=C/C(Cl)=C\c1ccccc1 8.91 µM, O=C(Nc1ccc(Cl)cn1)c1ccc2c(c1)OCCO2 8.91 µM, CC1CCCCN1S(=O)(=O)c1ccc(C(=O)Nc2nnc(-c3cccs3)o2)cc1 (configuration not stated) 0.0891 µM, Clc1ccc(C(Cn2ccnc2)OCc2ccsc2Cl)c(Cl)c1 (configuration not stated) 12.6 µM, Cc1cc(C)c(C2C3=C(Nc4c2c(C)nn4-c2ccccn2)c2ccccc2C3=O)c(C)c1 (configuration not stated) 2.51 µM, C/C(=N\NC(=S)NC1CCCCC1)c1ccc(C)o1 0.631 µM

Activity change, negative = inhibition, inactive:
COc1ccccc1N(CC(=O)Nc1ccccc1C(=O)N1CCCC1)S(C)(=O)=O 3.4%, CC(NC(=O)C(=O)N/N=C/c1ccc(Cl)cc1)c1ccccc1 (configuration not stated) 19.8%, N#Cc1c(-c2ccccc2)nc(SCc2ccc([N+](=O)[O-])cc2)[nH]c1=O 1%, Fc1ccc(Br)cc1/C=N/n1cnnc1 -8.64%, CCOc1ccc(Nc2nc(Cc3nnc(SCC(=O)NC4CCCC4)n3C)cs2)cc1 -27%, O=C(CN(Cc1ccc(Br)cc1)S(=O)(=O)c1ccccc1)NCc1ccncc1 -11.6%, CCOc1ccc(C(C(=O)NC2CCCC2)N(C(=O)c2snc(C(N)=O)c2N)C2CCCC2)cc1 (configuration not stated) 0.98%, Cc1cccc(-c2nc3ccccc3c(=O)n2NC(=O)Cc2ccc(Cl)cc2)c1 1.19%, CCCCNC(=O)c1cn(CC)c2cc(N3CCN(C(=O)c4ccco4)CC3)c(F)cc2c1=O 4.18%, CCOC(=O)C1CN(S(=O)(=O)c2ccc(OC)cc2)c2cc(Cl)ccc2O1 (configuration not stated) -1.61%, COc1cc(NC(=O)CSc2ccc(-c3cccnc3)nn2)cc(OC)c1 13.3%, Cc1ccc(/C=N/NC(=O)CSc2ccccn2)o1 15.4%, O=C(C1CC(=O)N(C2CCCCC2)C1)N1CCN(c2ccccc2)CC1 (configuration not stated) -40.1%, COc1cccc(CNC(=O)C2CCCN(S(=O)(=O)N3CC(C)CC(C)C3)C2)c1 (configuration not stated) -19.7%, O=C(c1cnc(Cl)c(Cl)c1)N1CCN(S(=O)(=O)c2ccc(F)cc2)CC1 15.9%, O=C(Nc1ccc(S(=O)(=O)Nc2ncccn2)cc1)C12CC3CC(CC(C3)C1)C2 -7.39%, CNC(=O)C(=O)N/N=C/c1ccccn1 0.172%, CC(C)(C)C1CCC(C(=O)NCC(c2cccs2)N2CCOCC2)CC1 (configuration not stated) 28.7%, COCCN(CC(=O)Nc1ccccc1C)S(=O)(=O)c1ccc(S(=O)(=O)N2CCCC2)cc1 -8.45%, COc1ccc(Cc2nc3ccc(C(=O)N4CCC(N(C)C)C4)cc3o2)cc1 (configuration not stated) 6.86%, Cc1ccc(C2C3=C(Nc4[nH]n(-c5ccccc5)c(=O)c42)c2ccccc2C3=O)cc1 (configuration not stated) -1.07%, COC(=O)c1cc(CNC(=O)CC(C)c2ccccc2)ccc1OC (configuration not stated) 10.8%, CC1CC(=O)Nc2ccccc2N1S(=O)(=O)c1cccs1 (configuration not stated) -18.1%, COc1ccccc1OC(C)C(=O)Nc1ccc(S(=O)(=O)Nc2nccs2)cc1 (configuration not stated) 18.7%, COc1ccc(S(=O)(=O)NCC(=O)NC2CC2)cc1OC 3.62%, Cc1ccc(NC(=O)c2csc3c2CCCC3)cc1 12.7%, CCc1ccccc1NC(=O)CSc1nnc(-c2ccncc2)o1 -2.45%, CCOC(=O)C(=O)Nc1nc(-c2ccccc2)c(CC)s1 -31.4%, Clc1ccc(CN2CCCCCC2)cc1Cl -12.3%, O=c1ccc(-c2ccc(S(=O)(=O)Nc3ccccc3)o2)n[nH]1 -24.5%, COC(=O)c1cn(-c2ccccc2)nc1-c1cccnc1 -14.8%, O=C(Nc1cccc(-c2cscn2)c1)C1CCN(Cc2ccsc2)CC1 5.59%, COc1ccc(/C=N/OCc2ccccc2C#N)c(OC)c1 15.5%, CSc1cccc(NC(=O)CN2C(=O)COc3ccc(S(=O)(=O)N4CCOCC4)cc32)c1 8.6%, CCCc1[nH]nc2c1C(c1c(C)nn(-c3ccccc3)c1Cl)C(C#N)=C(N)O2 (configuration not stated) 33.4%, CCCCC(CCC(=O)Nc1ccc(C(=O)OCC)cc1)C(=O)O (configuration not stated) -35%, O=C(c1ccco1)N1CCN(Cc2cccc(C(F)(F)F)c2)CC1 36.5%, O=C(Nc1ccccc1N1CCN(C(=O)c2ccccc2)CC1)c1ccco1 18%, Cc1cc(=O)oc2cc(OC(C)C(=O)NCCc3ccc(S(N)(=O)=O)cc3)ccc12 (configuration not stated) -1.79%, CC1(C)Cc2nc3sc4c(SCC(=O)NC(c5ccccc5)c5ccccc5)ncnc4c3cc2CO1 35.8%, Cc1noc(C)c1C(=O)OCC(=O)/C=C1\N(C)c2ccccc2C1(C)C 7.06%, COC(=O)COc1ccc2oc(=O)cc(C)c2c1 -35%, COc1ccc2[nH]c(=O)c(CN(Cc3cccnc3)S(=O)(=O)c3ccccc3F)cc2c1 21.1%, CC(CC(=O)N1CCN(S(=O)(=O)c2ccccc2)CC1)n1cncn1 (configuration not stated) 3.92%, COc1ccc(N(C)C(=O)C2CCN(S(=O)(=O)c3cccc4nsnc34)CC2)cc1 6.09%, Cc1ccc2[nH]c(=O)c(CN(C)S(=O)(=O)c3cccc4nonc34)cc2c1 7.54%, O=C(COC(=O)/C=C/c1cccs1)NC1CCCCC1 21.6%, CCOC(=O)C1Cn2c(nc3c(c2=O)C(C)(CC)Cc2ccccc2-3)S1 (configuration not stated) 4.88%, COc1ccccc1C(=O)N/C(=C/c1ccc2c(c1)OCO2)C(=O)Nc1cccc(C(=O)O)c1 5.47%, Cc1ccc(F)cc1NC(=O)c1ccc2c(c1)OCO2 6.77%, COc1ccc2nc(C)cc(Nc3cccc(C(=O)O)c3)c2c1 34.5%, Cc1cc(-c2ccc(C)c(S(=O)(=O)NCCCN(Cc3ccccc3)C(C)C)c2)on1 -8.59%, N#Cc1ccc(Oc2cc(C(F)(F)F)nc(-c3ccccn3)n2)cc1 6.67%, COc1ccc(C(=O)N2CCCC(C(=O)c3ccccc3OC)C2)cc1OC (configuration not stated) 15.3%, CNC(=O)C1CCN(S(=O)(=O)c2c(C)noc2/C=C/c2cccc(C)c2)CC1 -5.56%, COc1ccc(C(=O)NC2CCN(C(=O)Nc3ccc(F)cc3)CC2)cc1 -0.284%, COc1cccc(CNC(=O)CCCC(=O)Nc2cccc([N+](=O)[O-])c2)c1 34.9%, CC(C)C(C)NC(=O)COc1nc2ccccc2nc1N(C)C1CCCCC1 (configuration not stated) 27.3%, Cc1cnc(NC(=O)CSc2nnc(C)s2)s1 0%, COc1ccc(S(=O)(=O)N(CC(=O)N/N=C/c2ccc(C(=O)O)cc2)Cc2ccccc2)cc1OC -0.595%, Cc1cccc(NC(=O)NC2(C)CCS(=O)(=O)C2)c1 (configuration not stated) -32.9%, CC(=O)c1cccc(NC(=O)c2cc(C)nn2-c2ccccc2)c1 4.29%, O=S(=O)(NCc1ccc(Cl)cc1Cl)c1cccs1 -12.9%, Cc1ccc(S(=O)(=O)NCC(=O)N2CCOCCOCCOCCOCC2)cc1 -12.4%, CCn1c(SCC(=O)NC2CCCC2)nnc1-c1ccoc1C -16.6%, Cc1cccc(NC(=O)CCN2CC(C)CC(C)C2)c1 (configuration not stated) -3.81%, O=S(=O)(c1ccccc1)c1nc(Cc2ccccc2)oc1N1CCOCC1 -3.36%, CN(C)/N=C/c1cn(-c2ccccc2)nc1-c1cccnc1 10.6%, C=CCn1c(SCC(=O)NC23CC4CC(CC(C4)C2)C3)nc(O)cc1=O 34%, COc1ccc(CN2CCn3ncc(C(=O)Nc4ccc(Cl)cc4Cl)c3C2=O)cc1 -17.8%, CCOc1ccc(N(CC)S(=O)(=O)c2cccc3nsnc23)cc1 -23.8%, CCn1c(C)cc(=O)cc1-c1ccc(Cl)cc1 0.704%, Cc1nc2ccc(C(=O)N(C)CC3CCCN(CCc4ccc(Cl)cc4)C3)cc2[nH]1 (configuration not stated) -7.12%, CC(=O)Nc1ccc(NC(=O)CN2CCCC(C)C2)c(Cl)c1 (configuration not stated) 27.2%, COc1ccc(C(=O)NC(C)Cn2nc(C)cc2C)cc1OC1CCN(C(C)=O)CC1 (configuration not stated) 4.79%, O=C(NCCCn1ccnc1)c1ccccc1F -8.55%, CC(=O)Nc1ccc(S(=O)(=O)Nc2cc(C)cn(Cc3ccc(C)cc3)c2=O)cc1 0%, O=C(Nc1nc(-c2cccnc2)cs1)c1ccccc1F 10.5%, Cc1c(S(=O)(=O)N2CC(C)CC(C)C2)c(=O)n(C)c(=O)n1C (configuration not stated) -30.5%, CCOc1ccc(-c2n[nH]c(=S)n2/N=C/c2cc3c(cc2[N+](=O)[O-])OCO3)cc1 -47.7% [at 10 µM], Cc1ccc(CNC(=O)C2CCCN2S(=O)(=O)c2ccc3c(c2)C(C)(C)C(=O)N3C)cc1 (configuration not stated) -3.5%, O=C(Nc1sc2c(c1C(=O)O)CCC2)c1ccccc1F 19.6%, COc1ccc(NS(=O)(=O)c2ccc3oc(SCC(N)=O)nc3c2)cc1 43.4%, O=C(Nc1cccc(NC(=O)c2cccc(F)c2)c1)c1ccccc1 5.17%, CC1Cc2cc(/C(O)=C3\C(=O)C(=O)N(Cc4cccnc4)C3c3ccccc3F)ccc2O1 (configuration not stated) -7.77%, Cc1ccc(S(=O)(=O)N(Cc2ccccc2)c2ccccn2)cc1[N+](=O)[O-] 34.1%, COc1cc2c(cc1/C=C1/NC(=O)N(c3ccccc3)C1=O)OCO2 1.89%

Reference: PubChem BioAssay AID2551 (National Center for Advancing Translational Sciences (NCATS), 2010)
